Screening results as filed in PubChem BioAssay.
Shown are actives, neighbours in structure and some others; about 8% of the full set was active somewhere.
KB-3-1 cytotox – KB-3-1 parental cell cytotoxicity | KB-3-1 viability, CellTiter-Glo ATP luminescence, 72 h | 400,000 compounds, 1.4% hits | AID 1347075 | Potency, µM (highest dose often 46.1 µM), hits mostly cytotoxic; further: on the % scale 0 is the no-effect control and ±100 the full control effect; nearly all actives have a fitted effect of over 60% in size
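Viability of parental KB-3-1 cells, measured by CellTiter-Glo luminescence, followed a 72 h incubation at 37 °C with pinned compounds in phenol-red-free DMEM containing 10% FBS.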
MCF10A rerep – inducers of DNA re-replication in MCF 10A breast cells | MCF 10A DNA re-replication, Hoechst nuclear intensity, 48 h | Potency, µM (series often up to 46.1 µM), for the others: at the highest dose activity, positive = re-replication, most hits filed as activators | 350,000 compounds, 2.9% hits | AID 624296; further: % of control where 0% means no effect; nearly all actives have a fitted effect of over 50% in size
HT1080NT lethal – kills 2HG-producing HT-1080-NT fibrosarcoma cells; HT-1080-NT fibrosarcoma viability, CellTiter-Glo ATP luminescence, 48 h; Potency, µM (highest dose often 46.1 µM), for inactives: top-dose activity, negative = less viability, actives largely listed as cytotoxic; 360,000 compounds, 1.6% hits;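 further: NT is the 2HG producing partner of a matched IDH1 knockdown line; 0% = DMSO-treated cells and -100% = media-only wells without cells; nearly all actives have a fitted effect of over 55% in size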
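Viability by CellTiter-Glo luminescence after 48 h compound exposure at 37C of HT-1080-NT cells (750/well, RPMI, 5% FBS). % activity scaled between DMSO wells and medium-only wells, then curve-fitted and categorized by curve class.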
KB-V1 MDR tox – kills drug-selected multidrug resistant KB-V1 cells; KB-V1 MDR cells viability, CellTiter-Glo, 72 h; Potency, µM (doses to about 46.1 µM), most hits filed as cytotoxic; 400,000 compounds, 3.4% hits; further: on the % scale 0 is the no-effect control and ±100 the full control effect; nearly all actives have a fitted effect of over 60% in size
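Following 72 h at 37 degrees C with compound, KB-V1 cell viability was read by CellTiter-Glo luminescence, medium being phenol-red-free DMEM plus 10% FBS; concentration-response parameters came from normalized, curve-fitted qHTS data.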
HT1080 IDH1KD tx – kills HT-1080 cells with IDH1 knockdown; HT-1080 IDH1 knockdown viability, ATP luminescence, 48 h; Potency, µM (titrated, usually from 46.1 µM), without a hit: top-dose activity, negative = toxicity, actives largely listed as cytotoxic; 360,000 compounds, 2% hits; AID 686971;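 further: 0% = DMSO wells and -100% = cell-free medium wells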
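In this qHTS, HT-1080 cells depleted of IDH1 are exposed for 48 h at 37 °C to compound titrations. Toxicity is scored from CellTiter-Glo luminescence, with DMSO as full viability and medium alone as none.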
SW480 rerep – induces DNA re-replication in SW480 colon adenocarcinoma cells. Potency, µM (titrated, usually from 46.1 µM), for inactives: top-dose re-replication activation, usual class: activators. SW480 DNA re-replication, Hoechst DNA content imaging, 48 h. AID 624297. 340,000 compounds, 1.8% hits; further: % of control where 0% means no effect; nearly all actives have a fitted effect of over 55% in size
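Per well, 250 cells were exposed to pinned compound for 48 hr. Nuclear DNA was visualised with Hoechst (40 min, 37 C) and total object intensity recorded by fluorescence scanning.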
Active calls of the source: *; i = inactive; ? = inconclusive; / = no result shown; [ ] = remark or other dose. The call rests on the fitted dose curve; in most records, active means well fitted curve in the direction sought with a large enough effect; inconclusive means small, poorly fitted or top-dose-only effect, or another doubt; inactive means no such curve, though single readings can be large; an effect the other way counts as inactive or inconclusive. Potency means the concentration at half of the fitted maximal effect.

SMILES	KB-3-1 cytotox	MCF10A rerep	HT1080NT lethal	KB-V1 MDR tox	HT1080 IDH1KD tx	SW480 rerep
COc1ccc(-c2nc3c(=O)n(C)c(=O)nc-3n(C)n2)cc1	0.651µM*	/	/	4.61µM*	/	/
CC1=NN(C(=O)c2nn(C)cc2Br)C(O)(C(F)(F)F)C1 (centres undefined)	i	?	2.3%	i	21.4%	13µM*
CC(C)C(=O)N1CCN(c2c(Cl)cccc2[N+](=O)[O-])CC1	?	5.1%	16.0%	14.6µM*	8.8%	-5.8%
Cc1cc(C)nc(-n2ncc3c2CC(c2ccccc2)CC3=O)n1 (centres undefined)	i	19.6%	-21.1%	i	0.3%	-7.0%
Cc1c(C(=O)Nc2nnc(C(F)(F)F)s2)oc2ccccc12	i	?	-13.8%	18.4µM*	-1.7%	17.4%
CN1CCc2c(sc3nc(SCC(=O)N4CCOCC4)n(-c4ccc(Cl)cc4)c(=O)c23)C1	i	4.8%	-7.2%	i	-1.8%	8.2µM*
CCCS(=O)(=O)N1CCC(C(=O)NCCOC)CC1	i	/	/	?	/	/
COc1cccc(/C=N/NC(=O)c2ccc(=O)[nH]n2)c1O	i	10.1%	?	i	23.1µM*	3.5%
O=C(NCc1cccnc1)[C@@H]1CC=C[C@@H]2CCN(C3CCCCC3)C(=O)[C@@H]21	i	/	/	i	/	/
COc1cc2c(cc1OC)C(C)N(C(=O)Nc1ccccc1)CC2 (centres undefined)	6.51µM*	?	2.91µM*	?	2.59µM*	5.17µM*
CCOc1ccc(C2C(C(N)=O)=C(C)Nc3nc(SCc4ccccc4F)nn32)cc1 (centres undefined)	i	/	/	?	/	/
COc1ccc(-c2ccc([C@H]3[C@H]4C=CC[C@@H](C)[C@@H]4C(=O)N3Cc3ccccc3)c(F)c2)cc1	i	13µM*	?	i	?	?
CCC(=O)N1CCc2cc(Br)cc(S(=O)(=O)N3CCCC(C(=O)Nc4ccc(C)c(F)c4)C3)c21 (centres undefined)	i	/	/	i	/	/
Cn1c(/C(C#N)=C/c2ccc(O)cc2)nc2ccccc21	i	-1.3%	5.5%	i	3.1%	-8.5%
Clc1ccc(-c2nc(N3CCOCC3)nc3ccccc23)cc1	i	21.8%	6.2%	i	25.8%	17.3%
COc1ccc(C(=O)Nc2nc3n(n2)C(c2ccc(F)cc2)C=C(c2ccc(Cl)cc2)N3)cc1 (centres undefined)	i	/	/	i	/	/
Cc1ccc(-c2cc3ncc4c(n3n2)-c2cc(Cl)ccc2OC4)cc1	i	/	/	i	/	/
Cc1ccc(NC(=O)C(=O)NCC(c2ccc3c(c2)OCO3)N2CCN(c3ccccc3)CC2)cc1 (centres undefined)	i	/	/	i	/	/
CCOc1ccccc1NC(=O)c1cc(C(=O)c2cc(OC)ccc2O)coc1=N	i	?	-2.5%	11.6µM*	0.9%	-1.2%
Cc1c(Cn2ccnc2)c2ccccc2n1CCC(=O)O	/	0.7%	/	/	/	-13.5%
COc1cccc(Cn2cc(-c3cccc(C(F)(F)F)c3)nn2)c1	i	8.9%	21.2%	?	9.5%	-12.1%
O=C(CN(Cc1ccccc1)S(=O)(=O)c1ccc2c(c1)OCCO2)N/N=C/c1ccc(F)cc1	i	4.2%	?	i	-8.7%[9.24 µM]	-3.7%
Cn1c(=O)c2cc(NC(=O)CCc3ccccc3)ccc2n1-c1ccccc1F	?	/	?	i	7.31µM*	/
COC(=O)Cn1c(=O)n(CCc2ccccc2)c(=O)c2c3c(sc21)CCCC3	i	27.5%	-1.9%	20.6µM*	?	-4.3%
CCOC(=O)c1ccc(Oc2cc(C)nc(SC)n2)cc1	9.2µM*	1.84µM*	16.4µM*	9.2µM*	14.6µM*	6.51µM*
SMILES	KB-3-1 cytotox	MCF10A rerep	HT1080NT lethal	KB-V1 MDR tox	HT1080 IDH1KD tx	SW480 rerep
Cc1cc(C)c2nc(NC(=O)c3ccc(S(=O)(=O)N4CCC(C)CC4)cc3)sc2c1	i	/	/	i	/	/
CCOC(=O)c1sc(NC(=O)c2ccncc2)c(C#N)c1C	4.11µM*	-24.2%	?	2.59µM*	-0.6%	-4.5%
C=CCNC(=O)c1cn(CC)c2cc(N3CCN(C(=O)c4ccco4)CC3)c(F)cc2c1=O	i	-2.0%	-0.7%	?	-4.6%	18.9%
C=CCn1c(SCC(=O)Nc2cc(C)on2)nc2sc3c(c2c1=O)CCCC3	i	-10.1%	15.4%	i	16.3%	-1.8%[9.22 µM]
COc1cc2c(C(=O)N3CCN(c4ccccc4C)CC3)c(C)oc2cc1Br	?	11.5%	4.9%	5.8µM*	12.1%	12.7%
COc1ccccc1N1CCN(c2ccc(=O)n(CC(=O)NCc3ccc(F)cc3)n2)CC1	i	/	/	i	/	/
COc1cccc(C2C(C(=O)Nc3cccnc3)=C(C)Nc3nc(SCc4ccccc4)nn32)c1 (centres undefined)	i	/	/	i	/	/
C(=N\N1CCN(Cc2cccc3ccccc23)CC1)/c1cccnc1	?	25.9µM*	-5.1%	?	-1.2%	-0.2%
COc1cc(/C=C/C(=O)OCc2cn3cc(Cl)ccc3n2)ccc1O	?	10.3µM*	?	?	?	?
CCOc1cc(/C=N/NC(=O)c2ccc(NC(=O)C3CC3)cc2)ccc1O	i	-20.1%	-7.7%	i	-4.3%	-13.5%
CSc1nsc(/C=C/Nc2ccc(Cl)cc2)c1C#N	i	?	-17.6%	i	-17.6%	4.6%[9.22 µM]
Cc1ccc(-n2[nH]c(C)c(/C=N/n3c(C)nc4ccccc4c3=O)c2=O)cc1	i	4.61µM*	17.8µM*	?	11.2µM*	?
CCCN1CCN(CCCNC(=O)c2cc3c(s2)-c2c(C)cccc2OC3)CC1	?	?	23.1µM*	i	18.4µM*	?
Cn1nc(-c2ccc(Cl)cc2)c2cc(C(=O)NC3CC3)sc21	i	6.51µM*	-7.3%	?	-8.5%	?
COc1ccc(C(=O)Nc2ccccc2C(N)=O)cc1	?	1.1%	-3.3%	i	-16.2%	-9.4%
Cc1ccc(-c2nnc(Nc3ccc(OCC(N)=O)cc3)c3ccccc23)cc1S(=O)(=O)N(C)C	?	/	/	i	/	/
Cc1cc(-c2nc3ncccc3o2)ccc1NC(=O)c1ccc([N+](=O)[O-])o1	i	?	5.0%	i	9.4%	-13.1%
COc1cc(C(=O)NC(=S)Nc2ccc([N+](=O)[O-])cc2C)cc(OC)c1OC	i	2.4%	-26.2%	2.06µM*	-9.0%	17.2%
Cc1ccc2c(c1)c1c3n2CCN(C(=O)C2CC2)C3CCC1 (centres undefined)	i	2.2%	-1.6%	i	8.4%	-4.0%
